# BoNT A protease: blocks Botulinum neurotoxin A light chain protease. multiplex microsphere protease substrate cleavage, flow cytometry. inhibition, % at 10 µM. AID 588499. 0.17% of 360,000 active; in the data active means inhibition above about 30%; further: plate controls were buffer without enzyme for full effect and enzyme alone for no effect
# BoNT-F LC inh: blocks Botulinum neurotoxin F light chain protease; Multiplex microsphere protease cleavage assay, flow cytometry; inhibition, % at 10 µM; 0.22% of 360,000 active; AID 588497; in the data active means inhibition above about 35%, passing the limit was not always enough; further: plate controls were buffer without enzyme for full effect and enzyme alone for no effect
# Bead autofluor: compound fluorescence in toxin protease inhibitor counterscreen; compound autofluorescence counterscreen, microsphere flow cytometry; hits give high values; fluorescence intensity (test concentration not listed); 3.1% of 360,000 active; in the data active means fluorescence intensity above about 16000
# Anthrax LF prot: inhibitors of Bacillus anthracis lethal factor protease. inhibition, % at 10 µM. 0.12% of 360,000 active. P15917. multiplex microsphere protease cleavage assay, LF. AID 588501; in the data active means inhibition above about 30%; further: plate controls were buffer without enzyme for full effect and enzyme alone for no effect
# Target sequence (P15917 whole entry, looked up): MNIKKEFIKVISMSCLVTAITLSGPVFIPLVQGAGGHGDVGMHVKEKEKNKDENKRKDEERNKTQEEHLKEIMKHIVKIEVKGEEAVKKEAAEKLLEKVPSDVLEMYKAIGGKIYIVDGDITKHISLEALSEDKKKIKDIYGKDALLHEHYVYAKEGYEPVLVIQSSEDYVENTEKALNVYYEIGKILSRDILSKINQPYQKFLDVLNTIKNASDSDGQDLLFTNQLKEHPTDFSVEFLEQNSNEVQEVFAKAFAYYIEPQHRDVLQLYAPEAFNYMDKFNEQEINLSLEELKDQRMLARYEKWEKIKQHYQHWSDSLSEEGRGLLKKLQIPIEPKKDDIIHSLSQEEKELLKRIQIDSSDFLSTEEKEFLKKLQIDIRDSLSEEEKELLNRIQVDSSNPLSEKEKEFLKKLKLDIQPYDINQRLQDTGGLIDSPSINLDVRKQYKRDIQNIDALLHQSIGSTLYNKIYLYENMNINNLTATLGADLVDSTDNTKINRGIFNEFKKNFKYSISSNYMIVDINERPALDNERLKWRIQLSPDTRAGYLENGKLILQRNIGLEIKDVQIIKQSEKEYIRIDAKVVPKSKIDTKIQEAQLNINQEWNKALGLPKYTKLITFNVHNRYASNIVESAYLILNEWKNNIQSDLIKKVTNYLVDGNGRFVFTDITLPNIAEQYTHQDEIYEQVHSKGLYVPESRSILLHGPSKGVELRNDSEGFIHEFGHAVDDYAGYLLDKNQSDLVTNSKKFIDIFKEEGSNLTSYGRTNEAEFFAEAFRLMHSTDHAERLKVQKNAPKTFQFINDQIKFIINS
# BoNTA LC inh 2: inhibitors of botulinum neurotoxin A light chain protease; shares compounds with BoNT A protease; 10% of 150 active; AID 602325; inhibition, % at 10 µM; multiplex microsphere protease cleavage assay, flow cytometry; in the data active means inhibition above about 24%
# Anthrax LF CP2: Bacillus anthracis lethal factor protease inhibition; AID 602327; shares compounds with BoNT A protease; 7% of 150 active; inhibition, % at 10 µM; multiplex microsphere protease cleavage assay
# BoNT-F LC CP2: inhibitors of botulinum neurotoxin F light chain protease. shares compounds with BoNT A protease. multiplex microsphere protease cleavage assay, flow cytometry. inhibition, % at 10 µM. 7% of 150 active
# * = called active by the depositor; / = no result shown. Only some compounds are listed: those with a hit (about 3.5% of all), similar ones and a draw of the others. Unless noted, no stated cut-off is given here; in the data, active means inhibition above about 25%; inactive means the rest.
SMILES,BoNT A protease,BoNT-F LC inh,Bead autofluor,Anthrax LF prot,BoNTA LC inh 2,Anthrax LF CP2,BoNT-F LC CP2
O=S(=O)(c1cc(F)ccc1F)N1CCN(c2ncccn2)CC1,2.0,-3.8,3929,-1.3,/,/,/
COC(=O)c1c(C(=O)OC)c2c(-c3ccccc3)cc3cccc1n32,36.9*,18.9,4190,36.7*,8.3,3.2,-5.6
COc1ccc(C(=O)OCC(=O)c2c[nH]c3ccccc23)c(OC)c1,-4.4,-5.1,8458,-3.2,2.7,-1.0,1.7
Cn1ccc2c(-c3ccc(C(N)=O)cc3)cc3c(c21)C1CCC3C1 (stereo not drawn),0.5,-4.7,6175,5.5,1.2,1.6,3.8
O=C(NC1CCCCC1)c1cccc2c1C(=O)c1ccc(N3CCC(Cc4ccccc4)CC3)cc1S2(=O)=O,26.2,14.2,5311,34.1*,8.4,8.2,12.1
Cc1ccccc1OCC(=O)OCC(=O)c1c[nH]c2ccccc12,1.0,-0.1,8924,-4.5,3.1,1.3,9.9
O=C(/C=C/c1cc([N+](=O)[O-])ccc1OC(F)F)NCc1ccc(Cl)cc1,-0.5,-11.1,2333,-1.3,/,/,/
CN(CC(=O)NC1CCN(Cc2ccccc2)CC1)S(=O)(=O)c1ccc(Cl)cc1,14.4,74.2*,4359,54.2*,7.6,8.1,21.1
COc1cccc(-c2cnc3c(NC(C)=O)cc(-c4ccccc4OC)cn23)c1,-0.3,2.0,3668,-7.5,/,/,/
C/C=C/c1ccc(OCC(O)CN(C)Cc2ccc(SC)cc2)c(OC)c1 (stereo not drawn),-0.9,-9.3,3679,4.2,/,/,/
CCc1cccc2c(C(=O)COC(=O)c3ccc(O)cc3)c[nH]c12,-1.1,-18.5,8987,-1.8,7.7,14.6,36.8*
COc1ccc(C(CNC(=O)c2ccc(C)c(S(=O)(=O)N3CCCCC3)c2)N2CCCC2)cc1 (stereo not drawn),22.5,86.3*,9963,56.1*,0.6,-0.8,5.0
OC(c1ccccc1)C(Nc1ccccn1)c1ccccc1 (stereo not drawn),0.5,4.0,2968,1.0,/,/,/
CN1C[C@@H]2[C@@H]3C(=O)N(C)C(=O)[C@@H]3[C@](C)(C1=O)N2C(=O)c1ccc(F)cc1,-0.4,-3.0,3911,-5.3,/,/,/
O=C(C[C@@H]1C/C=C\C[C@H](Cc2ccc(F)cc2)C(=O)OC[C@H]2CCCN2C1=O)N[C@H](CO)Cc1ccccc1,-0.5,-1.3,3443,9.7,/,/,/
COc1ccc(C#Cc2ccc(C3=CC(=O)CC(C)(C)C3=O)cc2)cc1,28.7,13.1,3071,29.6*,15.9,11.1,15.8
CCC(=O)NCCn1c(C)cc2ccccc21,25.8,19.8,5062,33.2*,34.0*,1.6,27.8*
NC(=O)c1cc(S(=O)(=O)NCc2cccs2)cs1,-0.9,-1.0,5960,0.6,/,/,/
COc1ccc(C(CNC(=O)C(CCSC)NC(=O)c2ccccc2Cl)N2CCCC2)cc1 (stereo not drawn),-14.9,43.1*,15232,7.4,-5.2,1.2,13.9
CC1CCN(c2ccc3c(c2)S(=O)(=O)c2cccc(C(=O)NC4CC4)c2C3=O)CC1,1.4,1.1,3947,-2.4,5.4,6.1,13.1
O=C(OCC(=O)c1c[nH]c2ccccc12)c1ccc(OC(F)F)cc1,1.8,-5.2,3716,3.9,2.2,2.2,-0.5
COC(=O)c1ccc(NC(=O)c2ccccc2C(=O)Nc2ccc(C(=O)OC)cc2)cc1,0.2,-4.0,6278,-4.4,/,/,/
O=C1CN(S(=O)(=O)c2ccc(Cl)cc2)c2ccccc2N1,1.6,20.5,3302,5.4,/,/,/
Cc1cc2ccccc2n1CCNC(=O)c1ccc(Br)o1,66.4*,-145.1,1384,-117.3,21.0,22.4,-3.0
CN(C)CCNC(=O)c1cccc2nc3c(ccc4ccccc43)nc12,44.4*,14.0,3507,42.2*,18.5,19.6,8.0
SMILES,BoNT A protease,BoNT-F LC inh,Bead autofluor,Anthrax LF prot,BoNTA LC inh 2,Anthrax LF CP2,BoNT-F LC CP2
CC(=NNc1nc2ccccc2o1)c1cc2ccccc2cn1,50.8*,74.3*,3176,58.9*,16.2,26.0*,53.9*
Cc1cc2ccccc2n1CCNC(=O)COc1ccccc1,84.4*,-87.7,1122,-63.3,77.2*,49.7*,-14.0
Cn1ccc2c(-c3ccc(CO)cc3)cc3c(c21)C1CCC3C1 (stereo not drawn),5.1,-13.7,5459,7.4,4.3,2.5,6.7
Cc1cc2ccccc2n1CCNC(=O)C(C)(C)C,96.1*,-15.6,2350,12.4,10.6,9.6,11.3
CN(CC(=O)OCC(=O)NC1CCCC1)S(=O)(=O)c1ccc(Cl)cc1,-1.5,-6.6,3156,-12.2,/,/,/
CCOC(=O)N1CCN(S(=O)(=O)c2ccc(F)c(C(=O)Nc3cccc(Cl)c3C)c2)CC1,-0.6,-11.0,2639,-4.1,/,/,/
CC(C)(C)c1cccc(Oc2nn[nH]n2)c1,-0.9,-4.5,7873,-5.1,/,/,/

# Bioassay records deposited in PubChem by NMMLSC.
